A selection: hits, their analogues and other compounds. The true share with any hit is near 28%.
CYP2C9 act: human CYP2C9 activators, primary screen, biochemical, luminescence. Cytochrome P450 2C9 (Homo sapiens), P11712. recombinant CYP2C9, luciferin-H conversion; hits give high values; factor 1 = untreated enzyme, 0 = blocked. activation factor at 5 µM. actives 1.4% (n = 96,000);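 active means activation factor of 2 or more for CYP2C9 at a 5 µM dose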
Target sequence (P11712 whole entry, looked up): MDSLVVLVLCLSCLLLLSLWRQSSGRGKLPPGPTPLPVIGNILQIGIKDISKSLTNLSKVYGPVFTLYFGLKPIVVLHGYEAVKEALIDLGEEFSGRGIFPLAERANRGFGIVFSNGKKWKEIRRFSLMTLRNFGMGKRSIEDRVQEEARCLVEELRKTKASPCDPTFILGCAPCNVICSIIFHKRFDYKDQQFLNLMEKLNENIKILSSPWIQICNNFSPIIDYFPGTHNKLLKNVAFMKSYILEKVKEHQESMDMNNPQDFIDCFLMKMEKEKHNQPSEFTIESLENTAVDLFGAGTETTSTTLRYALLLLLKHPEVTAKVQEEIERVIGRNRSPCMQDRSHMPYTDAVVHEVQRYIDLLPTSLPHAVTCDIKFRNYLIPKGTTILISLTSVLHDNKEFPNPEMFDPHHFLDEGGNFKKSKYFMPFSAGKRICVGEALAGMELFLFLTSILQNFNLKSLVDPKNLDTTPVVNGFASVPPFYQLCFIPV
PLK1 kinase inh: human PLK1 kinase inhibitors, primary screen, biochemical, TR-FRET; actives 0.53% (n = 97,000); inhibition, % at 10 µM; recombinant PLK1 kinase, TR-FRET peptide phosphorylation;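 active means inhibition of 50% or more in the single-concentration screen; inactive means inhibition below 50%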
Plk1 PBD FP: Plk1 polo box domain binding inhibitors, primary screen, biochemical, fluorescence polarization | Serine/threonine-protein kinase PLK1 (Homo sapiens), P53350 | Plk1 PBD phosphopeptide binding | inhibition, %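 (tested at about 20 µM)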 | AID 693, 2007 | actives 0.13% (n = 97,000); in the data active means inhibition above about 34%, passing the limit was not always enough
CYP2C9 inhib: blockers of cytochrome P450 2C9 activity – biochemical, luminescence, ADME assay, primary screen; CYP2C9 Supersomes, luciferin-H conversion; AID 777, 2007; inhibition, % at 5 µM; P11712; actives 20% (n = 96,000);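 active means blocking of liver enzyme CYP2C9 beyond about 50% at 5 µM, limit read from the data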
CYP2C19 inh: blockers of cytochrome P450 2C19 activity – biochemical, luminescence, ADME assay, primary screen; CYP2C19 Supersomes, luciferin-H EGE luminescence, 30 min; inhibition, % at 5 µM; actives 21% (n = 96,000);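 active means CYP2C19 inhibition above a set limit at 5 µM in the primary screen, cut at about 50% in these data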
CYP2C19 activ: human CYP2C19 activators, primary screen, biochemical, luminescence. recombinant CYP2C19, luciferin-H EGE luminescence; hits give high values; 0 = fully inhibited enzyme, 1 = untreated enzyme. AID 1025, 2008. activation factor at 5 µM. 96,000 tested, under 10 active;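 active means activation factor of at least 2 at 5 µM in the primary screen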
Large screens that a line does not name were inactive.

COc1ccc(/C=N/NC(=O)CCc2c(C)n[nH]c2C)cc1OC	none
Cc1sc2nc(CN3CCOCC3)nc(NCCc3ccccc3)c2c1C	CYP2C9 inhib 90
COc1ccc(CNC(=O)CN(Cc2ccccc2)S(=O)(=O)c2ccc(Cl)cc2)cc1	CYP2C9 inhib 96, CYP2C19 inh 100
O=C(N/N=C/c1cccc(Oc2ccccc2)c1)c1ccccc1Br	CYP2C9 inhib 63
Cc1cc(CN2C(=O)c3ccccc3C2=O)cc(N2CCOCC2)c1	none
COc1ccc(S(=O)(=O)NCCSCc2ccco2)cc1Cl	CYP2C9 act 2.1, CYP2C19 inh 95
CC(C)(C)C1CC=C2C(C#N)=C(N)C(C#N)(C#N)C(c3cccs3)C2C1 (stereo not given)	CYP2C9 inhib 90, CYP2C19 inh 57
O=C(NCc1ccco1)c1ccc(=O)[nH]n1	none
COc1ccc(N(CC(=O)NCc2cccc(OC)c2)S(=O)(=O)c2c(C)noc2C)cc1	CYP2C9 inhib 64, CYP2C19 inh 92
CCNC(=O)n1nccc1C(C)Oc1ccccc1 (stereo not given)	CYP2C19 inh 54.9
O=c1cc(-c2ccccc2)nc(N2CCN(Cc3ccc4c(c3)OCO4)CC2)[nH]1	none
CCn1c(=O)cc(SCC(=O)N2CCN(C(=O)c3ccco3)CC2)c2ccccc21	none
CCCC1Cc2c(sc3nc(SC)nc(N)c23)CO1 (stereo not given)	none
CCC1CCCCN1c1ccc([N+](=O)[O-])cc1/C=N/NC(=O)Cn1c2ccccc2c(=O)c2ccccc21 (stereo not given)	none
COC(=O)CCSCC(=O)Nc1nnc(C)s1	none (no result: PLK1 kinase inh, Plk1 PBD FP)
N#Cc1nc(-c2ccc(OCc3ccccc3)cc2)oc1NCc1ccco1	none
OCCN(Cc1ccccc1)CC1CC=CCC1 (stereo not given)	none
CC(C)(C)n1nnnc1CN(Cc1ccc(F)cc1)Cc1ccco1	CYP2C9 inhib 86.6, CYP2C19 inh 92.8
N=C1C(c2ccc(Br)cc2)=C(O)C2CCc3ccccc3N12 (stereo not given)	CYP2C19 inh 50
CC(C)(C)OC(=O)N1CCC(C(=O)N[C@@H](Cc2ccccc2)C(=O)O)CC1	none
COc1ccc(-c2cc(=Nc3ccc(C)cc3)c3ccccc3o2)cc1	CYP2C9 inhib 53
N#Cc1c2c(c[nH]c1=O)CCN2Cc1ccccc1	none (no result: CYP2C9 act, CYP2C9 inhib, CYP2C19 inh, CYP2C19 activ)
O=C(c1cccc(F)c1)N1CCc2ccccc2C1	CYP2C19 inh 70
CCOC(=O)c1cnc(SCC(=O)Nc2cc(OC)cc(OC)c2)nc1N	none
Cc1ccccc1CSCCNC(=O)CCSc1ccccc1	CYP2C9 inhib 76.3
CCCCCCC(=O)Nc1nc(C)c(-c2csc(Nc3cc(OC)ccc3OC)n2)s1	none
Cc1ccccc1Nc1cc(=O)oc2ccccc12	none
Oc1[nH]c2ccccc2c1/C=N/c1nccs1	CYP2C19 inh 53
Cc1ccc(S(=O)(=O)NC2=C(N3CCN(Cc4ccccc4)CC3)C(=O)c3ccccc3C2=O)cc1	CYP2C9 inhib 63
O=C(c1ccc(CS(=O)(=O)c2ccc(Br)cc2)o1)N1CCOCC1	none
O=C(NCCN1CCCC1)c1ccc(CS(=O)(=O)c2c(Cl)cccc2Cl)o1	none
CCOc1ccc(-c2nc(C#N)c(NCC3CCCO3)o2)cc1 (stereo not given)	none
CC1=C(C(=O)Nc2ccccc2)C(c2ccco2)C(C#N)=C(SCc2ccccc2)N1 (stereo not given)	CYP2C9 inhib 96, CYP2C19 inh 97
O=C(Cn1cccc1C(=O)c1ccccc1)NCc1ccccn1	none
COc1cccc(-c2nc(CS(=O)(=O)CC(=O)N3CCc4ccccc4C3)c(C)o2)c1	none (no result: PLK1 kinase inh, Plk1 PBD FP)
COCCOC(=O)C1=C(C)N(Cc2ccccc2)C(=O)NC1c1ccc(OC)cc1 (stereo not given)	CYP2C9 inhib 74, CYP2C19 inh 98

Screening results as filed in PubChem.
